# Legend:
# Assay in all cases: DAPPL (digital affinity profiling via proximity ligation, sequencing); 10 mM Tris-HCl pH 7.5, 50 mM NaCl, 1 mM DTT, 4% glycerol, room temperature, 30 min; GST-TFs on glutathione beads, 16-mer random dsDNA library, 0.1% formaldehyde crosslink after washing; high values mean tight binding
# FEV = molecular target: T1, FEV (Homo sapiens, UniProt Q99581 1-238); conditions: protein: recombinant; tags: N-terminal GST; dsDNA, one strand shown
# T1 sequence: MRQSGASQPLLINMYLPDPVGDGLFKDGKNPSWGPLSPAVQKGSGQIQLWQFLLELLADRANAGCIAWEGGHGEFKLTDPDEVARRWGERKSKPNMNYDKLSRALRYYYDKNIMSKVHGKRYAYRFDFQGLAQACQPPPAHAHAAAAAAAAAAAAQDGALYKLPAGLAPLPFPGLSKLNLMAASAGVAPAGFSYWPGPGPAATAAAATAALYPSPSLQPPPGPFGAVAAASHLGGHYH
# Procedure, shortened: (§1)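 Binding signal is given per hexamer as its read frequency for a factor divided by its frequency in the tag-only sample. GST-fused human transcription factors were expressed in yeast, captured on glutathione beads, barcoded with DNA and pooled with that sample, then incubated with 200 nmole of a 16-mer random double-stranded DNA library in Tris/NaCl/DTT/glycerol buffer for 30 min at room temperature. The pools were then washed, crosslinked, proximity-ligated, amplified by PCR and sequenced on an Illumina NextSeq500.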
# ETV5 = ETV5 (Homo sapiens, UniProt P41161 1-510); conditions: protein: recombinant; tags: N-terminal GST; dsDNA, one strand shown
# Chain of ETV5 (P41161 whole entry): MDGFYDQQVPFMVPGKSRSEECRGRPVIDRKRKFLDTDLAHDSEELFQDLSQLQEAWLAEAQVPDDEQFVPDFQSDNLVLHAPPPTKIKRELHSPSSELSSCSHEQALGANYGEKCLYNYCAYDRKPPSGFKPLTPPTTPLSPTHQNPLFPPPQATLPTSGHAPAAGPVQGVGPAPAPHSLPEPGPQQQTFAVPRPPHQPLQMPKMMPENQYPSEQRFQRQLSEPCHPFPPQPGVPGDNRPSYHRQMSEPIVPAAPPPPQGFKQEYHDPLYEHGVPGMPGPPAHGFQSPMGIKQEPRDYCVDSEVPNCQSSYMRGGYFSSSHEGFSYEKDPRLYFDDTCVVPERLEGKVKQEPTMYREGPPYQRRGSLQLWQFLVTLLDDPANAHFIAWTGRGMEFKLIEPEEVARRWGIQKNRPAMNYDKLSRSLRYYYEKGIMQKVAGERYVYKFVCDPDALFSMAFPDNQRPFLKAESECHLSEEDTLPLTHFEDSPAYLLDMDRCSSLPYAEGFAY
# Procedure, shortened: as §1
# HSF1 = HSF1 (Homo sapiens, UniProt Q00613 1-529); conditions: protein: recombinant; tags: N-terminal GST; chain copies: 3; dsDNA, one strand shown
# Chain of HSF1 (Q00613 whole entry): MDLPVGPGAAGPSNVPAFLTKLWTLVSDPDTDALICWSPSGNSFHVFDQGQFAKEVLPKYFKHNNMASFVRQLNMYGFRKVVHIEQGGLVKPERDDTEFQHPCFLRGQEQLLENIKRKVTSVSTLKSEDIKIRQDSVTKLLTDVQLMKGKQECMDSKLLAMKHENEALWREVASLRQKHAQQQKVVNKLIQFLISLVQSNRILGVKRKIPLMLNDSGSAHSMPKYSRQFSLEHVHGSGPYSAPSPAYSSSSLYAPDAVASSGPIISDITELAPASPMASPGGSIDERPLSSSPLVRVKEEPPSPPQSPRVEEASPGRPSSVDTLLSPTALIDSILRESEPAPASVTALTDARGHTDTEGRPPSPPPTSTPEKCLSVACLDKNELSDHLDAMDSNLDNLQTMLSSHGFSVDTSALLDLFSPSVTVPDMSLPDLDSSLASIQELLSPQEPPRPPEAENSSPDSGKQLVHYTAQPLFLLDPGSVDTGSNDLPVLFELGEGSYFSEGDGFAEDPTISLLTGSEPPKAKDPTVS
# Procedure, shortened: as §1
# SPIC = molecular target: T2, SPIC (Homo sapiens, UniProt Q8N5J4 1-248); conditions: protein: recombinant; tags: N-terminal GST; dsDNA, one strand shown
# T2 sequence: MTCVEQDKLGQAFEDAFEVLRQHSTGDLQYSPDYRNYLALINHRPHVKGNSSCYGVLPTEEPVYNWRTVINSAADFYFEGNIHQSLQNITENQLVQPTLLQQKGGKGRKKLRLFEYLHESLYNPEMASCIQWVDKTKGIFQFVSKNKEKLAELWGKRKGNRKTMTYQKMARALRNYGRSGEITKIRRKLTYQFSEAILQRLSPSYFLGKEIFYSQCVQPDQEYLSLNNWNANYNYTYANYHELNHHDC
# Procedure, shortened: as §1
# ELF4 = ELF4 (Homo sapiens, UniProt Q99607 1-663); conditions: protein: recombinant; tags: N-terminal GST; dsDNA, one strand shown
# Chain of ELF4 (Q99607 whole entry): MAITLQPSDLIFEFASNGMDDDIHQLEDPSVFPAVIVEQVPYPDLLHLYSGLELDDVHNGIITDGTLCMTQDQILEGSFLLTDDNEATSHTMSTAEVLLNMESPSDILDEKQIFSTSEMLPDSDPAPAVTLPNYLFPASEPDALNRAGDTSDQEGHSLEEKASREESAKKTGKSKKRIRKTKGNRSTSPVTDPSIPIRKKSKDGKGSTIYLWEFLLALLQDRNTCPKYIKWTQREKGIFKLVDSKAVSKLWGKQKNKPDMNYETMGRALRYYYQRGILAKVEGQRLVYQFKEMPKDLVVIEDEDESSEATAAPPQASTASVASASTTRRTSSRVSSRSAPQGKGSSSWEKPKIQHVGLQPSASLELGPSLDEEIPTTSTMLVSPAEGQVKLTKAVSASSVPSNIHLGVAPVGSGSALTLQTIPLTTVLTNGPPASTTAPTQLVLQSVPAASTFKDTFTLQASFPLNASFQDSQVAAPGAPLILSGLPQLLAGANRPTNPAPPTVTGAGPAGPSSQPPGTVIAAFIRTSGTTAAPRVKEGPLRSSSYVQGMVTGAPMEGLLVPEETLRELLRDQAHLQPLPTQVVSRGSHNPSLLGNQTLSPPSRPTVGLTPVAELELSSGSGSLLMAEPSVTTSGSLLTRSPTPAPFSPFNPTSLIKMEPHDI
# Procedure, shortened: as §1
# ELK4 = molecular target: T3, ELK4 (Homo sapiens, UniProt P28324-2 1-405); conditions: protein: recombinant; tags: N-terminal GST; dsDNA, one strand shown
# T3 sequence: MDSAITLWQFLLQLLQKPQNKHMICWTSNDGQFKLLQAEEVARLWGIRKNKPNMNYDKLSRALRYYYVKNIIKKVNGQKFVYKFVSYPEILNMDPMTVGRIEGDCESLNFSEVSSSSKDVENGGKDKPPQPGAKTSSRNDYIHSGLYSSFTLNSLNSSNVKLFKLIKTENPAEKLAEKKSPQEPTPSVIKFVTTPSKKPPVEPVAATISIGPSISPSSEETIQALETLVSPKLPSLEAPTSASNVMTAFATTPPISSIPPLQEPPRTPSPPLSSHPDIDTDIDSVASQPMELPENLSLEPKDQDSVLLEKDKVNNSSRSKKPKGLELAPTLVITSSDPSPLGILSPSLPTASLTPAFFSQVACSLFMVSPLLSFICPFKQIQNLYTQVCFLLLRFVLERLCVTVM
# Procedure, shortened: as §1
# ETV2 = molecular target: T4, ETV2 (Homo sapiens, UniProt O00321 1-342); conditions: protein: recombinant; tags: N-terminal GST; dsDNA, one strand shown
# T4 sequence: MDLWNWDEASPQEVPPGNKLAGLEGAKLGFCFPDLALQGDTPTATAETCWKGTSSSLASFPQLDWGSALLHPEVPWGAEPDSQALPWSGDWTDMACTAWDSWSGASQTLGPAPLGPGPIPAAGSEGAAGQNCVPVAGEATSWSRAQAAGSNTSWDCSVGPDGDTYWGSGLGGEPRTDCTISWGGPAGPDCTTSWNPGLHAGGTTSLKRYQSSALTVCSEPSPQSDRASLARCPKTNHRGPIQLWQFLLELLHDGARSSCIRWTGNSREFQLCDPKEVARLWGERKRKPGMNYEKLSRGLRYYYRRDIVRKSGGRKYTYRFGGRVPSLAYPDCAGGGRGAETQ
# Procedure, shortened: as §1
# ELF3 = molecular target: T5, ELF3 (Homo sapiens, UniProt P78545 1-371); conditions: protein: recombinant; tags: N-terminal GST; dsDNA, one strand shown
# T5 sequence: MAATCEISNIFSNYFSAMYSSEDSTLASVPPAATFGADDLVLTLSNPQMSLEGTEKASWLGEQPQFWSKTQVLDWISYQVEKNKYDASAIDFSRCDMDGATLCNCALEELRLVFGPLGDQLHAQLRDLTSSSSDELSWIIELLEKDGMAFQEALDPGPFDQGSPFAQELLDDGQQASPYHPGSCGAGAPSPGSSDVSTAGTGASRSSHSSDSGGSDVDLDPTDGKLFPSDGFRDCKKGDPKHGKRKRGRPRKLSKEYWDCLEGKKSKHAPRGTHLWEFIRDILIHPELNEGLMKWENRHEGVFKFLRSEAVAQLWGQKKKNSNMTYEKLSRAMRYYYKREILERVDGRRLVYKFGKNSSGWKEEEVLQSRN
# Procedure, shortened: as §1
# CRX = CRX (Homo sapiens, UniProt O43186 1-299); conditions: protein: recombinant; tags: N-terminal GST; dsDNA, one strand shown
# Chain of CRX (O43186 whole entry): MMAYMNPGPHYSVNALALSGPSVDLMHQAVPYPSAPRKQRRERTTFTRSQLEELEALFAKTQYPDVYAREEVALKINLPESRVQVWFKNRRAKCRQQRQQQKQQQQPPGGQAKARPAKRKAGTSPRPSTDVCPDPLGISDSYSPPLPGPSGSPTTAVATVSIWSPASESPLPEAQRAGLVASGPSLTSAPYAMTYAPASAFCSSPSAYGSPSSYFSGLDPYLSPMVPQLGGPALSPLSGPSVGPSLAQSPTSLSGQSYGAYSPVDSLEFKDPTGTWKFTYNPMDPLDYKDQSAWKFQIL
# Procedure, shortened: as §1
# ETV1 = ETV1 (Homo sapiens, UniProt P50549 1-477); conditions: protein: recombinant; tags: N-terminal GST; dsDNA, one strand shown
# Chain of ETV1 (P50549 whole entry): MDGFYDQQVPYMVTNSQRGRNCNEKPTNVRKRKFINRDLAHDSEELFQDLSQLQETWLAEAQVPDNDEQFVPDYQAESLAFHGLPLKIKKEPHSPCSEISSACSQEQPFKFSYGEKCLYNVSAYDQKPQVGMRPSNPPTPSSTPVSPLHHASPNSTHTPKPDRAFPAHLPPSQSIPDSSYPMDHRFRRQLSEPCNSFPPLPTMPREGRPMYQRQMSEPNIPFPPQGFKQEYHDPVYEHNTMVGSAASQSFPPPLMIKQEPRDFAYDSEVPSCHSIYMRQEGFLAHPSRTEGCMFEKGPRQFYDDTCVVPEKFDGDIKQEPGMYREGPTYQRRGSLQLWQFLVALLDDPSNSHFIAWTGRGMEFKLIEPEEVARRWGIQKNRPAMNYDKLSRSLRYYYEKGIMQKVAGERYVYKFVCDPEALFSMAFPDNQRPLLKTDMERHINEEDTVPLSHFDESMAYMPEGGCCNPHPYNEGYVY
# Procedure, shortened: as §1
# ERF = molecular target: T6, ERF (Homo sapiens, UniProt P50548 1-548); conditions: protein: recombinant; tags: N-terminal GST; dsDNA, one strand shown
# T6 sequence: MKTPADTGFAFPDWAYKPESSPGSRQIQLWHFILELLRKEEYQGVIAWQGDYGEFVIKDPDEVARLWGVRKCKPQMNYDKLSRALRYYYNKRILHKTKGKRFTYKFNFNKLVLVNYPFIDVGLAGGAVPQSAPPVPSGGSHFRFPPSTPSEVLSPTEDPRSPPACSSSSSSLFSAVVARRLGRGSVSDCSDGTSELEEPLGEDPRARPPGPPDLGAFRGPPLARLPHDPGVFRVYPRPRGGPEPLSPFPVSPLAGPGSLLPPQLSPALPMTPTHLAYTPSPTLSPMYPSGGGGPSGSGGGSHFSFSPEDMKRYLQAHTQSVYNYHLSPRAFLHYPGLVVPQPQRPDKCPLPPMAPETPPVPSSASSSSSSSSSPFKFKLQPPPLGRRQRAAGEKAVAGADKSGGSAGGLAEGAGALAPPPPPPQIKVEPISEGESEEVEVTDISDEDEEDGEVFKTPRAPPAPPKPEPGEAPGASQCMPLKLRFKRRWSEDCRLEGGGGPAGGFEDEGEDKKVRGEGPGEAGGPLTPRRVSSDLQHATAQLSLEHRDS
# Procedure, shortened: as §1
# ETV3L = molecular target: T7, ETV3L (Homo sapiens, UniProt Q6ZN32 1-361); conditions: protein: recombinant; tags: N-terminal GST; dsDNA, one strand shown
# T7 sequence: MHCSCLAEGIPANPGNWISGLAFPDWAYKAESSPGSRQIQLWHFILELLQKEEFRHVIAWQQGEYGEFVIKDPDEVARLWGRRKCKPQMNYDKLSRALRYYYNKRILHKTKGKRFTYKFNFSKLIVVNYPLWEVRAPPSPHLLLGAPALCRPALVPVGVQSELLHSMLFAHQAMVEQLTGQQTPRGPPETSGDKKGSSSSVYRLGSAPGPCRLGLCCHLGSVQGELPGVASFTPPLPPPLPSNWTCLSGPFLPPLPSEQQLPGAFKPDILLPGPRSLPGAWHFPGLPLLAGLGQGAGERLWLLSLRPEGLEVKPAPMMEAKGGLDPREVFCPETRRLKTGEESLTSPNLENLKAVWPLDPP
# Procedure, shortened: as §1
# ETS2 = molecular target: T8, ETS2 (Homo sapiens, UniProt P15036 1-469); conditions: protein: recombinant; tags: N-terminal GST; dsDNA, one strand shown
# T8 sequence: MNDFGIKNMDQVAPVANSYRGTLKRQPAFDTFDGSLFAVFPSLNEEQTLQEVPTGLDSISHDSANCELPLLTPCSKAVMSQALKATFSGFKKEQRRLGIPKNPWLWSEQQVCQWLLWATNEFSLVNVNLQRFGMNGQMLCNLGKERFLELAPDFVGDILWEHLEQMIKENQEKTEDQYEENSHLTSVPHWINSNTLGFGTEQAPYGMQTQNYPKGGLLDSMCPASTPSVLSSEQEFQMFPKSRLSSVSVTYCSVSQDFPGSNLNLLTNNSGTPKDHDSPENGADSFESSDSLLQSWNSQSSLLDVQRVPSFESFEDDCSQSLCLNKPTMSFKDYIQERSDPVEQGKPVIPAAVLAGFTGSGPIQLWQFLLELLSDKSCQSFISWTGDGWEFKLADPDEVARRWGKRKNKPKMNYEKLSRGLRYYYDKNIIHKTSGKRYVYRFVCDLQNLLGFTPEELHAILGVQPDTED
# Procedure, shortened: as §1
# SPDEF = molecular target: T9, SPDEF (Homo sapiens, UniProt O95238 1-335); conditions: protein: recombinant; tags: N-terminal GST; dsDNA, one strand shown
# T9 sequence: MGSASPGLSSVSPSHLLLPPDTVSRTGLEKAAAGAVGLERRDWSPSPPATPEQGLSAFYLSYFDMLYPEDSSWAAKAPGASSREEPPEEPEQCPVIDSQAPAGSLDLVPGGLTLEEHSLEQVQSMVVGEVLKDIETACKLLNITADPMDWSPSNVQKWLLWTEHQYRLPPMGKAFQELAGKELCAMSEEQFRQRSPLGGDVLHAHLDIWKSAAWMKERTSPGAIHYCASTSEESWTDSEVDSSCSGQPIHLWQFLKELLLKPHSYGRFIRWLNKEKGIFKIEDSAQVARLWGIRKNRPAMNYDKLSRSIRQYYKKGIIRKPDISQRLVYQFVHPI
# Procedure, shortened: as §1
# ETV7 = molecular target: T10, ETV7 (Homo sapiens, UniProt Q9Y603 1-341); conditions: protein: recombinant; tags: N-terminal GST; dsDNA, one strand shown
# T10 sequence: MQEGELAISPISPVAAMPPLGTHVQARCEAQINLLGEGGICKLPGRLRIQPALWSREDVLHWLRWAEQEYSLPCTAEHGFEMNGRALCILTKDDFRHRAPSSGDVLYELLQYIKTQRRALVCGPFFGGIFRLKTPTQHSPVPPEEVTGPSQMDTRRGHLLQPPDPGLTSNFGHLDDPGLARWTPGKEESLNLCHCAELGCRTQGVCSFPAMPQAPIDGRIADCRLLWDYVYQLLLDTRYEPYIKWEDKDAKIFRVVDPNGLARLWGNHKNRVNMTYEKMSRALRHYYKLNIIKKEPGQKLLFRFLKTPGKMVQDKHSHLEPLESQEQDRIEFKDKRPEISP
# Procedure, shortened: as §1
# ELF5 = molecular target: T11, ELF5 (Homo sapiens, UniProt Q9UKW6-2 1-255); conditions: protein: recombinant; tags: N-terminal GST; dsDNA, one strand shown
# T11 sequence: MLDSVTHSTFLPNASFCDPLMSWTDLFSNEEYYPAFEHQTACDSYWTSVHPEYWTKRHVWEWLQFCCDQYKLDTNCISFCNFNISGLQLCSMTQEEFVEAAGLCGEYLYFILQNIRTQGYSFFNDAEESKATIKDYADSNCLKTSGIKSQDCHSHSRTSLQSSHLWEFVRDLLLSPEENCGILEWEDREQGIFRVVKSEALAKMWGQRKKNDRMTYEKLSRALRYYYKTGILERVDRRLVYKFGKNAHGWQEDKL
# Procedure, shortened: as §1
# ETV3 = molecular target: T12, ETV3 (Homo sapiens, UniProt P41162-2 1-143); conditions: protein: recombinant; tags: N-terminal GST; dsDNA, one strand shown
# T12 sequence: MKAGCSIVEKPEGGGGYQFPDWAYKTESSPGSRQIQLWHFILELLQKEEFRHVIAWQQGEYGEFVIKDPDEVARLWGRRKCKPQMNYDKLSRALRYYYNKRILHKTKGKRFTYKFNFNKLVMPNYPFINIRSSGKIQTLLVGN
# Procedure, shortened: as §1
# ETV6 = ETV6 (Homo sapiens, UniProt P41212 1-452); conditions: protein: recombinant; tags: N-terminal GST; dsDNA, one strand shown
# Chain of ETV6 (P41212 whole entry): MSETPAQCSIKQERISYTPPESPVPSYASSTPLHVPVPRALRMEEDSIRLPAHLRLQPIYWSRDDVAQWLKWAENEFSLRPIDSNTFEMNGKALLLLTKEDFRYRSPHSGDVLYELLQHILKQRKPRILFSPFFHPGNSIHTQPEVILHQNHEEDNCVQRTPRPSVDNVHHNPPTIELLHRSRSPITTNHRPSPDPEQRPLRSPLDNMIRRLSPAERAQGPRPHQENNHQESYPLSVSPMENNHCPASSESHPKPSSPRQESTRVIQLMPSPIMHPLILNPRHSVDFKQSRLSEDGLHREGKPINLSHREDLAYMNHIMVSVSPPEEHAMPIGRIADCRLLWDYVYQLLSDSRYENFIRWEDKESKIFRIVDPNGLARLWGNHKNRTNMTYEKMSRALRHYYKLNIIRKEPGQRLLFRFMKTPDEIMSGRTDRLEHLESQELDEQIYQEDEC
# Procedure, shortened: as §1
sequence,measurement,setting,value
CCTGGA,binding signal,FEV,"1.27 fold enrichment (6-mer frequency, TF over GST control)"
same,binding signal,ETV5,"1.47 fold enrichment (6-mer frequency, TF over GST control)"
same,binding signal,HSF1,"1.77 fold enrichment (6-mer frequency, TF over GST control)"
same,binding signal,SPIC,"1.42 fold enrichment (6-mer frequency, TF over GST control)"
same,binding signal,ELF4,"1.47 fold enrichment (6-mer frequency, TF over GST control)"
same,binding signal,ELK4,"1.38 fold enrichment (6-mer frequency, TF over GST control)"
same,binding signal,ETV2,"1.51 fold enrichment (6-mer frequency, TF over GST control)"
same,binding signal,ELF3,"1.12 fold enrichment (6-mer frequency, TF over GST control)"
same,binding signal,CRX,"1.41 fold enrichment (6-mer frequency, TF over GST control)"
same,binding signal,ETV1,"1.41 fold enrichment (6-mer frequency, TF over GST control)"
same,binding signal,ERF,"1.32 fold enrichment (6-mer frequency, TF over GST control)"
same,binding signal,ETV3L,"1.49 fold enrichment (6-mer frequency, TF over GST control)"
same,binding signal,ETS2,"1.52 fold enrichment (6-mer frequency, TF over GST control)"
same,binding signal,SPDEF,"1.57 fold enrichment (6-mer frequency, TF over GST control)"
same,binding signal,ETV7,"1.34 fold enrichment (6-mer frequency, TF over GST control)"
same,binding signal,ELF5,"1.74 fold enrichment (6-mer frequency, TF over GST control)"
same,binding signal,ETV3,"1.37 fold enrichment (6-mer frequency, TF over GST control)"
same,binding signal,ETV6,"1.44 fold enrichment (6-mer frequency, TF over GST control)"

# Source: article PMC7862700, “An all-to-all approach to the identification of sequence-specific readers for epigenetic DNA modifications on cytosine”
